# Source: publication PMC4336329 (PLoS ONE, 2015)
# The whole screen tested about 310,000 compounds, of which about 14,000 (4.5%) showed an effect of 50% or more. The effect is printed as a negative number. The full list was thinned out, with strong results kept by preference.
# Molecular target: human ether-à-go-go-related gene (hERG) potassium channel (human, UniProt Q12809)
# Assay: primary screen, population patch clamp on CHO cells stably expressing hERG; higher = less effect of the substance
# 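Also: peak tail current of the secondary pulse compared with the same well before compound.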
# Sequence of human ether-à-go-go-related gene (hERG) potassium channel (Q12809 whole entry, looked up): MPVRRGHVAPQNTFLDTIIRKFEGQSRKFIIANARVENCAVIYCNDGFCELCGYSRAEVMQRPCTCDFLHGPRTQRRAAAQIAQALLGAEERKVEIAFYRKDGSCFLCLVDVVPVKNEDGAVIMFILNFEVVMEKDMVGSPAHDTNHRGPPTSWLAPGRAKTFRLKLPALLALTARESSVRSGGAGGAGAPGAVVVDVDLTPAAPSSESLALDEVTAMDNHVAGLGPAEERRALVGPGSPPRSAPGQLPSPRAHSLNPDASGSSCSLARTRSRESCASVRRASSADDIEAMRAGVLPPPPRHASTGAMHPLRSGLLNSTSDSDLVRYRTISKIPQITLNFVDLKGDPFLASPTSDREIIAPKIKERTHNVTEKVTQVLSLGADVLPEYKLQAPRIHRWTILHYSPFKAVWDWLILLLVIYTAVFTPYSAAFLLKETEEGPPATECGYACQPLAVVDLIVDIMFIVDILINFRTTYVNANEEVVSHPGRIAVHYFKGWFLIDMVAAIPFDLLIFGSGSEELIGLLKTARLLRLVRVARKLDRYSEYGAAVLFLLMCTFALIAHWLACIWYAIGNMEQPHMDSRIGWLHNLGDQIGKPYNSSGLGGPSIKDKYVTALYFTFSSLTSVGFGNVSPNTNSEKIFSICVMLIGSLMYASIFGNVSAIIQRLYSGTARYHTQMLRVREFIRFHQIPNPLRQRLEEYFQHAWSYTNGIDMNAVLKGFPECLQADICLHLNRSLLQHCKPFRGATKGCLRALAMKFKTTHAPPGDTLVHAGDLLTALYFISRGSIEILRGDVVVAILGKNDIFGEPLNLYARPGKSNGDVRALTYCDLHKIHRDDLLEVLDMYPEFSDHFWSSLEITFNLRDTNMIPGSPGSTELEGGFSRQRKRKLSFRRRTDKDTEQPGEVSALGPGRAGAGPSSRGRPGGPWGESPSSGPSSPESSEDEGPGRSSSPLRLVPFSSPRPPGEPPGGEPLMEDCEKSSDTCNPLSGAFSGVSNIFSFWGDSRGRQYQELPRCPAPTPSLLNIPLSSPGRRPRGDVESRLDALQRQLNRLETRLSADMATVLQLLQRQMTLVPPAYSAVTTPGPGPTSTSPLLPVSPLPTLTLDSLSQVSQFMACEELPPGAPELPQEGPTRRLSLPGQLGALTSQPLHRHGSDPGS
row,Structure (SMILES),"hERG current change (%, negative = inhibition) at 10uM"
1,Cc1cccc(-c2nnc(SCC(=O)O)n2Cc2ccccc2)c1,-6.26%
2,NC(=S)Cc1ccc(Cl)cc1Cl,18.8%
3,COc1ccc(NC(=O)N2C3CCCC2CC(NC(=O)c2ccccc2)C3)cc1 (stereo not shown),-15.9%
4,CCOc1ccc(C(=O)NC2CC(=O)N(c3ccc4c(c3)OCCO4)C2)cc1 (stereo not shown),-10.1%
5,CCCCCCOc1ccc(/C(C)=N/NC2=NCCN2)cc1,-19.9%
6,Cn1c(=O)c2cn(-c3ccc4c(c3)OCCO4)cc2n(C)c1=O,11.3%
7,CN(C(=O)CCS(=O)(=O)c1ccc2c(c1)oc(=O)n2C)C1CCCCC1,3.68%
8,CC(NC(=O)Cn1cc(C(=O)C2CC2)c2ccccc21)c1ccccc1 (stereo not shown),4.74%
9,CCOC(=O)N1CCN(C(=O)/C(=C/c2cccc3ccccc23)NC(=O)c2ccc(OC)cc2)CC1,-50.9%
10,COc1ccc(-c2cc(C3CCN(Cc4cccc(C(F)(F)F)c4)CC3)[nH]n2)cc1,-55.2%
11,N#Cc1cccc(Nc2c3c(nc4ccccc24)CCC3)c1,-72.2%
12,O=C(CCN1CCCCC1)N/N=C/c1ccc(Br)cc1,-77.8%
13,CC(C)Cn1c(N)c(C(=O)COC(=O)CCNS(=O)(=O)c2ccccc2)c(=O)n(C)c1=O,-48.4%
14,Cc1ccccc1-n1nc2c(c1NC(=O)c1ccc(Br)o1)CSC2,-7.03%
15,COc1ccc(CCN(C)C(=O)CNC(=O)Cc2cccc3ccccc23)cc1OC,-1.9%
16,COc1ccc([N+](=O)[O-])cc1N(CC(=O)N1CCN(Cc2ccccc2)CC1)S(C)(=O)=O,5.94%
17,CCOc1ccccc1-n1c(CN2CCN(C(=O)c3ccco3)CC2)nc2ccccc2c1=O,-26.2%
18,Cc1cccc(C)c1NC(=O)Cn1c(=O)n(CCCC(=O)NC2CCN(Cc3ccccc3)CC2)c(=O)c2ccccc21,-58.6%
19,CN(C)c1ccc(N2C(=NC(=O)COc3ccccc3)SC3CS(=O)(=O)CC32)cc1 (stereo not shown),23.7%
20,Cc1ccc(C(=O)N/C(=C/c2cccc([N+](=O)[O-])c2)C(=O)NCC2CCCO2)cc1 (stereo not shown),-68.4%
21,CCc1ccc(CNC(=O)c2ccc(OC3CCN(C(C)=O)CC3)c(OC)c2)nc1,8.11%
22,CCN(c1ccccc1)S(=O)(=O)c1ccc(Cl)c(NC(=O)CN(C)C2CCN(C)CC2)c1,-38.8%
23,O=[N+]([O-])c1ccc(-c2ccccc2)c([As](=O)(O)O)c1,11.9%

row,Structure (SMILES),"hERG current change (%, negative = inhibition) at 10uM"
1,COc1ccc(OC)c(CN2CCCC(C(=O)N3CCCCC3)C2)c1.O=C(O)C(=O)O (stereo not shown),-32.1%
2,CCc1c(C)c(C#N)c2nc3ccccc3n2c1NCc1ccco1,-35.4%
3,COc1ccc([N+](=O)[O-])cc1N/C(=N/S(=O)(=O)c1ccccc1)c1ccccc1,-57.8%
4,COC(=O)C1CCN(C(=O)c2cc3ccccc3oc2=O)CC1,-7.44%
5,CC(C(=O)NC1CCCC1)N1CCN(Cc2ccccc2)CC1 (stereo not shown),28.6%
6,Cc1ccc(CN2C3CCCC2CC(NC(=O)c2ccc(C)cc2)C3)cc1 (stereo not shown),-77.7%
7,COc1ccc(Cl)cc1NC(=O)CSc1nnc(-c2ccncc2)n1CC1CCCO1 (stereo not shown),-28.2%
8,COc1ccc(S(=O)(=O)N(CC(=O)NCCCN(C)C)c2ccc(C)cc2)cc1OC,-56.6%
9,O=C(Cc1ccc(Cl)cc1)N1CCN(c2ccccc2)CC1,-12.2%
10,CCOC(=O)c1ccc(NC(=O)CCc2nc(-c3cccc(C)c3)no2)cc1,7.13%
11,c1ccc(-c2nnc3ccc(N4CCC5(CC4)OCCO5)nn23)cc1,-46.8%
12,CN(C)S(=O)(=O)N1CCN(CC(=O)Nc2ccc(Br)cc2)CC1,-49.4%
13,CCN(CC)c1ccc(NC(=O)CSc2nnc3nc(C)cc(C)n23)cc1,-0.579%
14,CCOC(=O)N1CCC(Nc2ccc3nnc(-c4ccccc4)n3n2)CC1,-82%
15,Cc1ccccc1NC(=O)COC(=O)Cc1ccsc1,12.7%
16,O=c1[nH]c(C2CCN(S(=O)(=O)c3ccc(S(=O)(=O)NC4CC4)cc3)CC2)nc2c1nnn2Cc1ccc(F)cc1,3.81%
17,O=[N+]([O-])c1ccc(Nc2ccccc2)c2nonc12,-8.36%
18,Cc1nnc(SCC(=O)Nc2nccs2)n(N)c1=O,19.4%
19,O=C(O)[C@H](Cc1ccccc1)NC(=O)N1CCOCC1,-7.49%
20,Cc1nc2ccccc2c(=O)n1-c1ccc(NS(=O)(=O)c2ccccc2)cc1,-26.5%
21,CC(C)C[C@@H]1NC(=O)[C@H](CO)NC(=O)c2cc([N+](=O)[O-])cc(I)c2OCC[C@@H](C(N)=O)NC1=O,2.3%
22,CCOC(=O)N1CCC(NC(=O)c2oc3c(C)c(C)ccc3c2C)CC1,-32.2%
23,O=C(CSc1ccc(Cl)cc1)NNC(=O)c1cccnc1,-21%
